From PubChem BioAssay
In the library only some 4.8% were active in any assay of this set; here they are far more common.
AI-2 QS modul = modulators of Vibrio harveyi AI-2 quorum sensing system; Vibrio harveyi JMH597 AI-2 luminescence/OD600 ratio, 9 h; active compounds read low; strain lacks LuxN and CqsS sensors; 0 = neutral-control median; activity change, % at 7.5 µM; actives 0.4% (n = 300,000); AID 2094; in the data active means activity change below about -75%, passing the limit was not always enough;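 further: luminescence divided by OD600 gain over 9 h not by final OD600 alone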
SUMO Mot1 rescue = inhibitors of SUMOylation pathway: yeast Mot1-301 growth rescue; actives 1% (n = 320,000); growth rescue, % at 18.8 µM; S. cerevisiae Mot1-301 growth rescue, ATP luminescence, 38.5C; percent above DMSO median, 100 means doubled;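 active means every valid replicate shows activation above 250% relative to neutral control wells; inactive means the rest, any valid replicate at or below 250%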
ALR inh = human ALR oxidase inhibition via reduced H2O2. inhibition, % (test concentration not listed). AID 485317. P55789. actives 3.8% (n = 290,000). purified ALR, DTT oxidation, H2O2 HRP-luminol luminescence;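 active means mean replicate inhibition above about 79%, with every replicate also reaching it, limit read from the data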
Target sequence (P55789 whole entry, looked up): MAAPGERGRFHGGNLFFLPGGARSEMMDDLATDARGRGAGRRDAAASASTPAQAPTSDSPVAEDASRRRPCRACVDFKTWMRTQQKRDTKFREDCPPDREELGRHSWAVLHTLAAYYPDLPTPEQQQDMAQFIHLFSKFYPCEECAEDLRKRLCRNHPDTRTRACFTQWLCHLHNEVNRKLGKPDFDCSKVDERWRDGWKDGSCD
HIF act = HIF pathway transcriptional activation | AID 1910 | activation, % at 7.5 µM (by protocol) | U2OS HRE-luciferase reporter, luminescence; normalized: DMSO 0%, desferrioxamine 100% | actives 0.32% (n = 300,000);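 active means mean activation of at least 10% of the iron chelator positive control signal, with at least half of replicates also reaching 10%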
A number is an active result; – = inactive; · = not tested or not shown.

SMILES	AI-2 QS modul	SUMO Mot1 rescue	ALR inh	HIF act
Nc1cc([N+](=O)[O-])ccc1Nc1ccc(O)cc1	–	–	98.8	–
Cc1ccc(S(=O)(=O)N2CCC(C(=O)Nc3ncccc3O)CC2)cc1	·	–	–	·
Cc1ccc(S(=O)(=O)NC(=O)Nc2ccc(N(C)C)cc2)cc1	–	–	85.7	–
CCc1ccc(OCC(=O)NNC(=O)c2ccc(NC(=O)C3CC3)cc2)cc1	–	–	–	–
Cc1ccc(-c2nnn(CC(=O)NCCc3ccc4c(c3)OCO4)n2)o1	–	328.8	–	–
O=C(CN1CCN(c2ccc(F)cc2)CC1)N1CCOCC1	–	–	88	–
Cc1ccc(N2CCN(C(=O)N3CCCC3)CC2)cc1C	–	–	96	–
COc1ccc(Nc2c3c(nc4ccccc24)CCC3)cc1	–	–	99	–
CCN1C(=O)/C(=C2/Sc3ccccc3N2CC)S/C1=N\c1ncn[nH]1	–	–	98	–
O=C(Nc1ccc(C(F)(F)F)cc1)C1CCN(c2cnccn2)CC1	–	–	–	–
O=C(COc1nncc2ccccc12)NCCC1=CCCCC1	-77	–	·	–
C=CCC1NS(=O)(=O)O[C@H](CCCC)[C@@H]1O (stereo partly specified)	–	–	–	–
O=C(Nc1ccc(S(=O)(=O)N2CCCCC2)cc1)C1CC1	–	–	–	–
O=C(N/N=C/c1ccc([N+](=O)[O-])s1)c1ccccc1	–	·	–	–
COc1ccc(C(CC(=O)O)NS(=O)(=O)c2ccc3c(c2)N(C(C)=O)CC(C)O3)cc1 (stereo unspecified)	–	–	–	·
Cc1nc2ccc(S(=O)(=O)NCC(=O)N3CCN(c4ccccc4)CC3)cc2s1	–	–	–	–
O=C(NCCc1cccc(Cl)c1)c1ccc(OC2CCN(Cc3ccccn3)CC2)cc1	–	·	·	–
O=C(Nc1ccc(N2CCOCC2)cc1)Nc1ccc2nsnc2c1	–	–	86	–
CC1CC(C)CN(S(=O)(=O)c2ccc3c(c2)oc(=O)n3CC(=O)N(C)Cc2ccccc2)C1 (stereo unspecified)	–	333	–	–
COc1ccc(-c2nc(CS(=O)(=O)CC(=O)NCc3cccc(OC)c3OC)c(C)o2)cc1	–	–	–	–
O=C(Cc1ccccc1)NC1CCN(Cc2ccccc2)CC1	–	–	–	–
CCC(C(=O)O)n1cnc2scc(-c3ccc(C)c(C)c3)c2c1=O (stereo unspecified)	–	–	93	–
COc1ccc(/C=C(\C#N)C(=O)Nc2cccc3ncccc23)cc1OC	–	–	·	–
CN(C)c1ccc(NS(=O)(=O)c2cc(Cl)ccc2Cl)cc1	–	–	99	–
CC(=O)Nc1ccc(S(=O)(=O)Nc2nc3ccccc3nc2Nc2ccc(O)c(C(=O)O)c2)cc1	–	–	99	–
SMILES	AI-2 QS modul	SUMO Mot1 rescue	ALR inh	HIF act
Cc1ccc(Nc2c(-c3ccco3)nc3ccccn23)cc1	–	–	99	–
COc1ccc(Cl)cc1S(=O)(=O)N1CCC(C(=O)NCCc2ccccc2)CC1	–	–	–	–
Cc1cccnc1Nc1nc(-c2ccc(O)cc2O)cs1	–	–	76.6	–
O=C(CSC1=NS(=O)(=O)c2ccccc2N1)Nc1ccc(F)cc1	–	–	97	–
Cc1nn(-c2ccccc2)cc1/C=N/NC(N)=S	–	–	96.9	–
COc1ccccc1NC(=O)COC(=O)C1CC2CCCC(C1)C2=O (stereo unspecified)	·	–	–	·
O=S1(=O)NC(=NC2CCCCCC2)c2ccccc21	–	–	89	–
CCCc1cc(=O)oc2cc(OC(=O)CN3C(=O)NC4(CCCC4)C3=O)ccc12	–	–	–	–
COc1cccc(N2CCN(c3ccc4nnc(CCC(=O)Nc5ccc(C)cn5)n4n3)CC2)c1	–	–	–	–
CCOc1ccc2c(c1)nc(SCC(=O)c1cccs1)n2C	–	–	97	–
COc1ccc(N2CC(C(=O)Nc3ccccc3C(=O)NCc3ccco3)CC2=O)cc1 (stereo unspecified)	–	–	·	–
COc1ccc(CC(=O)N/N=C/c2ccc(C)s2)cc1	–	–	–	–
c1ccc2[nH]c(SCc3cn4ccccc4n3)nc2c1	–	–	–	–
CN1CCN(c2ccc(Nc3ccnc4cc(Cl)ccc34)cc2)CC1	–	–	92	–
CC(=O)c1c(C)[nH]c(C(=O)CSc2nc3ccc(C)cc3[nH]2)c1C	–	–	97.1	–
Cc1nc(-c2cccc(S(=O)(=O)N3CC(C)OC(C)C3)c2)cs1 (stereo unspecified)	–	–	98	–
COC(=O)Nc1c(-c2ccccc2)nc2ccc(Cl)cn12	–	–	–	–
O=S(=O)(c1cccc(Br)c1)N1CCN(C(=S)NCC2CCCO2)CC1 (stereo unspecified)	–	–	–	–
C=CCn1c(-c2cc(-c3ccc(C)cc3)nc3ccccc23)n[nH]c1=S	–	·	94	–
CCCCN1C(=O)N(c2ccccc2Cl)C(C)(O)CC1(C)C (stereo unspecified)	–	–	–	–
CC1CN(S(=O)(=O)c2cccc(C(=O)Nc3ccc(S(=O)(=O)NC4=NCCCCC4)cc3)c2)CC(C)O1 (stereo unspecified)	–	–	–	–
COC(=O)CNc1c(-c2ccccc2)nc2ccc(Br)cn12	–	–	99	–
CCn1c(COc2ccc(=O)n(-c3ccccc3)n2)n[nH]c1=S	–	–	–	–
CCN(c1cccc(C)c1)S(=O)(=O)c1ccc(-n2cccn2)cc1	–	–	–	–
CCCc1cc(=O)[nH]c(Nc2ccc(N3CCCCC3)cc2)n1	–	–	97.7	–
SMILES	AI-2 QS modul	SUMO Mot1 rescue	ALR inh	HIF act
COCCN(C(=O)c1ccc(OC2CCN(S(=O)(=O)N(C)C)CC2)cc1)C(C)C	–	–	–	–
COCCN1C(=O)C(=O)/C(=C(/O)c2ccc3c(c2)OCCO3)C1c1ccc(C(=O)OC)cc1 (stereo unspecified)	–	–	–	–
COc1ccc(NC(=O)C2CCCCN2N)cc1OC (stereo unspecified)	–	–	–	–
CN1CCN(/N=C/c2ccc(Br)cc2)CC1	–	–	–	–
O=C(NC1=NCCS1)c1cccc(Br)c1	–	–	–	–
COc1ccc(Cl)c(OC)c1C(=O)NC(=O)Nc1c(F)cc(F)cc1F	–	–	–	19
CCn1c(SCC(=O)Nc2cc(C(C)(C)C)nn2-c2ccccc2)nnc1-c1cccs1	–	–	–	–
COc1cccc(/C=N/NC(=O)CC2C(=O)NN=C2C)c1O (stereo unspecified)	–	–	97	–
